For ten molecules, Potency results are on record in PubChem BioAssay (Tox21).

Results filed as inconclusive are left out. Calls of active or inactive are those of the source. Unless noted, the call rests on the fitted dose curve; in most records, active means well fitted curve in the direction sought with a large enough effect in the repeat runs; inconclusive means weak or mixed curves; inactive means no such curve, though single readings can be large; an effect the other way counts as inactive or inconclusive.

Assay [1] has as its target Aryl hydrocarbon receptor (Homo sapiens) (UniProt P35869). In words: qHTS assay to identify small molecule that activate the aryl hydrocarbon receptor (AhR) signaling pathway (AID 743085). Further: nearly all actives have a fitted effect of over 15% in size. Further: potency means the concentration at half of the fitted maximal effect.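 On activation: HG2L7.5c1 human HepG2 liver cells with stably integrated DRE-driven firefly reporter; series mostly up to about 70 µM.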 The essentials:
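Luminescence (ONE-Glo) from a dioxin-responsive-element luciferase reporter in HG2L7.5c1 HepG2 cells after 24 hr compound exposure at 37C; viability measured by CellTiter-Fluor fluorescence beforehand.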

Assay [2] in a line: qHTS assay to identify small molecule that activate the aryl hydrocarbon receptor (AhR) signaling pathway - cell viability counter screen (AID 743086). Further: nearly all actives have a fitted effect of over 45% in size. Further: potency means the concentration at half of the fitted maximal effect. The procedure, abridged: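 Cytotoxicity counter screen: CellTiter-Fluor signal (30 min, 37 C) in 4000 HepG2 cells/well carrying the DRE-luciferase reporter, following 24 h compound exposure at 37 C.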
Assay [3] deals with Peroxisome proliferator-activated receptor gamma (Homo sapiens) (UniProt P37231). In words: qHTS assay to identify small molecule agonists of the peroxisome proliferator-activated receptor gamma (PPARg) signaling pathway (AID 743094; active means well fitted activation curve with a large enough effect in the signal ratio in the repeat runs, not every such curve was filed as active; the % refers to the signal ratio). The procedure, abridged: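 Cells from the PPARg UAS-bla HEK293H line are plated and incubated 5 h at 37C. Compounds in DMSO are pinned in and left 17 h at 37C. LiveBLAzer B/G substrate is then added for 1 h at room temperature before fluorescence is measured.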
Sequence of Peroxisome proliferator-activated receptor gamma (Homo sapiens) (P37231 whole entry, looked up): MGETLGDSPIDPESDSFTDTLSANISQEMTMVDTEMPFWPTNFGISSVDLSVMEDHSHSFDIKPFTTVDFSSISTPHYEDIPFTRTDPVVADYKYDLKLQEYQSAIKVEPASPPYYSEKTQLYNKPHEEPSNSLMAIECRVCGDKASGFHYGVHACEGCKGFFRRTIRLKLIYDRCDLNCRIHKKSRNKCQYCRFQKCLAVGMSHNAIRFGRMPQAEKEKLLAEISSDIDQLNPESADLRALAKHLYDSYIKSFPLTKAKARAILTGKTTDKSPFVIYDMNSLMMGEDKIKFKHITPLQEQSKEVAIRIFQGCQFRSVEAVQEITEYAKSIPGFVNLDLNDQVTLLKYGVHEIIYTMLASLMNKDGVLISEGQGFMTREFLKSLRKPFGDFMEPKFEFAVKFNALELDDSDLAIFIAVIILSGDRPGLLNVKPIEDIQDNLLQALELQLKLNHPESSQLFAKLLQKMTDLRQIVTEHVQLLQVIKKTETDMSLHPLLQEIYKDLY

Assay [4] in a line: qHTS assay to identify small molecule antagonists of the peroxisome proliferator-activated receptor gamma (PPARg) signaling pathway - cell viability counter screen (AID 743194). Further: nearly all actives have a fitted effect of over 55% in size. The procedure, abridged:
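Viability was measured as CellTiter-Glo luminescence in GeneBLAzer PPARg UAS-bla HEK293H cells. These cells had been exposed 17 h at 37 C to compounds together with rosiglitazone at 50 nM final, with the beta-lactamase readout taken in the same wells.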

Assay [5] in a line: qHTS assay for small molecule agonists of the antioxidant response element (ARE) signaling pathway - cell viability counter screen (AID 743203; calls by dose curve; further: nearly all actives have a fitted effect of over 55% in size). The procedure, abridged:
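Cytotoxicity was tested in parallel with the ARE reporter screen. ARE-bla HepG2 cells were exposed to compounds for 16 hrs, and viability was taken from CellTiter-Glo luminescence.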

Assay [6] in a line: qHTS assay for small molecule activators of the heat shock response signaling pathway - cell viability counter screen (AID 743209). Further: nearly all actives have a fitted effect of over 50% in size. The essentials: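 Cytotoxicity counter screen run in parallel with the HSE beta-lactamase reporter, using the same wells. HeLa HSE-bla cells received compound for 5 h at 37 C; ATP-based CellTiter-Glo luminescence was measured after 30 min at room temperature.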

Assay [7] is described as follows: qHTS assay for small molecule activators of the heat shock response signaling pathway (AID 743210; active means well fitted activation curve with a large enough effect in the signal ratio in the repeat runs, with a control signal flat, not every such curve was filed as active; the % refers to the signal ratio;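 further: HeLa cells with beta-lactamase reporter driven by heat shock elements; series mostly up to about 63 µM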). The procedure, abridged: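 Fluorescence from a cleaved B/G FRET substrate (2.5 h, room temp) reports HSE-driven beta-lactamase in HeLa cells treated 5 h at 37 C with DMSO-dissolved compounds.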
The nature of assay [8]: qHTS assay to identify small molecule agonists of the peroxisome proliferator-activated receptor delta (PPARd) signaling pathway - cell viability counter screen (AID 743211). Further: nearly all actives have a fitted effect of over 55% in size. Further: potency means the concentration at half of the fitted maximal effect. The essentials:
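Viability was measured as CellTiter-Glo luminescence (30 min, room temperature) in the same wells as the beta-lactamase readout. GeneBLAzer PPARd UAS-bla HEK293H cells received compound after 5 h plating and were incubated 17 h at 37 C.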

For assay [9], the target named is Peroxisome proliferator-activated receptor delta (Homo sapiens) (UniProt Q03181). As to the kind of experiment: qHTS assay to identify small molecule agonists of the peroxisome proliferator-activated receptor delta (PPARd) signaling pathway (AID 743212; calls by dose curve). The essentials: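 Steps: seed PPARd-bla HEK293H cells; incubate 5 h, 37 C, 5% CO2; add compounds in DMSO; incubate, 37 C; add LiveBLAzer B/G FRET substrate; hold 2 h at room temperature; measure fluorescence.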
Sequence of Peroxisome proliferator-activated receptor delta (Homo sapiens) (Q03181 whole entry, looked up): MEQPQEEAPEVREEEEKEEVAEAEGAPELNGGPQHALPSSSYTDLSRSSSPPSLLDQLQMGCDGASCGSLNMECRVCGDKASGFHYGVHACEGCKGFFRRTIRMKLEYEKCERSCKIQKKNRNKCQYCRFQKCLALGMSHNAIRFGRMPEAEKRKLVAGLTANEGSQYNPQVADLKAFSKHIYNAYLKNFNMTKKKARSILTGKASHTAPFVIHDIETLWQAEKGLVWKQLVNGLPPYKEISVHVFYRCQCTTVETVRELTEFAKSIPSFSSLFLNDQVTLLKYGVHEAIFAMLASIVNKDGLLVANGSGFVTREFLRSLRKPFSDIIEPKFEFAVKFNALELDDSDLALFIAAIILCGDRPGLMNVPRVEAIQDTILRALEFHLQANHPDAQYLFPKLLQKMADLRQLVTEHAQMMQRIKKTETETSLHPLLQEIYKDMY

A short description of assay [10]: qHTS assay to identify small molecule antagonists of the peroxisome proliferator-activated receptor delta (PPARd) signaling pathway - cell viability counter screen (AID 743213). Further: nearly all actives have a fitted effect of over 50% in size. Further: potency means the concentration at half of the fitted maximal effect. The essentials:
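PPARd-bla HEK293H cells were treated with compounds plus agonist L165041 (300 nM final) for 17 h at 37 C. Viability was then read in the same wells by CellTiter-Glo luminescence after 30 min at room temperature.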

The target of assay [11] is Peroxisome proliferator-activated receptor delta (Homo sapiens) (UniProt Q03181). In words: qHTS assay to identify small molecule antagonists of the peroxisome proliferator-activated receptor delta (PPARd) signaling pathway (AID 743215; active means well fitted inhibition curve with a large enough effect in the signal ratio in the repeat runs, not every such curve was filed as active; the % refers to the signal ratio;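 further: cells stimulated with agonist L165041 at 300 nM final during compound exposure; series mostly up to about 62 µM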). The essentials:
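Cells: HEK293H with a UAS-driven beta-lactamase reporter responsive to PPARd. Compounds were co-added with L165041 (300 nM, final) and incubated 17 h at 37 C before a 2 h room-temperature FRET substrate step and fluorescence reading.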

Assay [12] addresses Bile acid receptor (Homo sapiens) (UniProt Q96RI1). As to the kind of experiment: qHTS assay to identify small molecule antagonists of the farnesoid-X-receptor (FXR) signaling pathway (AID 743217; active means well fitted inhibition curve with a large enough effect in the signal ratio in the repeat runs, not every such curve was filed as active; the % refers to the signal ratio). The essentials:
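Cells carrying a UAS-driven beta-lactamase reporter (GeneBLAzer FXR-UAS-bla HEK 293T) were plated and rested 5 h at 37 °C. Compounds in DMSO were added alongside chenodeoxycholic acid agonist at 50 uM final and left 16 h at 37 °C before FRET substrate readout.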

A short description of assay [13]: qHTS assay to identify small molecule agonists of the farnesoid-X-receptor (FXR) signaling pathway - cell viability counter screen (AID 743218). Further: nearly all actives have a fitted effect of over 45% in size. The essentials:
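Cells were seeded, left 5 h at 37 C and 5% CO2, then dosed with compound in DMSO for 16 h. After the beta-lactamase FRET read, CellTiter-Glo was added and luminescence measured 30 min later.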

In assay [14] the target is Bile acid receptor (Homo sapiens) (UniProt Q96RI1). In words: qHTS assay to identify small molecule agonists of the farnesoid-X-receptor (FXR) signaling pathway (AID 743220; active means well fitted activation curve with a large enough effect in the signal ratio in the repeat runs, not every such curve was filed as active; the % refers to the signal ratio). The essentials: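 FXR-UAS-bla HEK 293T cells carrying a UAS-driven beta-lactamase reporter were plated for 5 h at 37C/5% CO2, then exposed to DMSO-dissolved Tox21 10K compounds for 16 h at 37C. A LiveBLAzer B/G FRET substrate was loaded for 2 h at room temperature before fluorescence reading.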
Sequence of Bile acid receptor (Homo sapiens) (Q96RI1 whole entry, looked up): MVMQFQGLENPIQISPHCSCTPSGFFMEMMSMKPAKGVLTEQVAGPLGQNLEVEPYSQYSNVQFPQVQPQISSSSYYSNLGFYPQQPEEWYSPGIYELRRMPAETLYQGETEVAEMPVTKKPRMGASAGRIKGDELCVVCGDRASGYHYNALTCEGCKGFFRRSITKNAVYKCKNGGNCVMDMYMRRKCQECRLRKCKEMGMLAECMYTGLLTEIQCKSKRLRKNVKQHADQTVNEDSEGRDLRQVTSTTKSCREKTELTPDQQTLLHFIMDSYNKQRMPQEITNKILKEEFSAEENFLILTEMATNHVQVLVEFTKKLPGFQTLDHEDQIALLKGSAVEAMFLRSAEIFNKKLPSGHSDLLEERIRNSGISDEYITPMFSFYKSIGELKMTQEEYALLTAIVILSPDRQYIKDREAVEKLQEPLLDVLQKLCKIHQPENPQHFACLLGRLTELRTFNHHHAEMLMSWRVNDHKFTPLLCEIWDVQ

Assay [15] in a line: qHTS assay to identify small molecule antagonists of the farnesoid-X-receptor (FXR) signaling pathway - cell viability counter screen (AID 743221; active means well fitted cell-killing curve with a large enough effect in the repeat runs, not every such curve was filed as active; further: nearly all actives have a fitted effect of over 50% in size). The procedure, abridged:
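Cytotoxicity counter screen run in the FXR-bla reporter wells: HEK 293T cells exposed to compound with 50 uM (final) chenodeoxycholic acid for 16 h, 37 C, then viability measured by CellTiter-Glo luminescence after 30 min, room temperature.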

Assay [16] in a line: qHTS assay to identify small molecule agonists of the vitamin D receptor (VDR) signaling pathway - cell viability counter screen (AID 743224). Further: series mostly up to about 63 µM; nearly all actives have a fitted effect of over 50% in size. The procedure, abridged:
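Cells: VDR-bla, 2,000/well, settled 4 h. Treatment: compounds in DMSO, 16 h, 37C/5% CO2. Readout: CellTiter-Glo luminescence after 30 min RT.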

The target in assay [17] is Vitamin D3 receptor (Homo sapiens) (UniProt P11473). In words: qHTS assay to identify small molecule antagonists of the vitamin D receptor (VDR) signaling pathway (AID 743223; active means well fitted inhibition curve with a large enough effect in the signal ratio in the repeat runs, not every such curve was filed as active; the % refers to the signal ratio). The essentials: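 Antagonist mode: compound added to VDR-bla cells alongside agonist 1alpha,25-dihydroxyvitamin D3 (3 nM final), incubation 16 h at 37C. Read-out is LiveBLAzer FRET fluorescence, 2 h at room temperature.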
Sequence of Vitamin D3 receptor (Homo sapiens) (P11473 whole entry, looked up): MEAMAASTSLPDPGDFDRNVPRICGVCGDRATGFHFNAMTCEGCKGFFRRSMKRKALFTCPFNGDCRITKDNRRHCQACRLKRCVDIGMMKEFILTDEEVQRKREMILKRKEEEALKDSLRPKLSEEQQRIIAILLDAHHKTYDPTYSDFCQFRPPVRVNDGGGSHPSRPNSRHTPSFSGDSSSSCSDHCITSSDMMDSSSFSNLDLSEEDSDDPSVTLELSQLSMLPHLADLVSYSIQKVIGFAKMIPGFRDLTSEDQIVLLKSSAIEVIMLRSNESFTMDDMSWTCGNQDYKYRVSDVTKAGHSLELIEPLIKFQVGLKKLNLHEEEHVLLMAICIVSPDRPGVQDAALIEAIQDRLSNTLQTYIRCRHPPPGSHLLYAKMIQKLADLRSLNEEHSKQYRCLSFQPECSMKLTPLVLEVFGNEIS

Assay [18] shares this target. As to the kind of experiment: qHTS assay to identify small molecule agonists of the vitamin D receptor (VDR) signaling pathway (AID 743222; calls by dose curve). The procedure, abridged: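 Cells carrying a VDR-driven beta-lactamase reporter are seeded at 2,000 per well and rested 4 h. Compounds in DMSO are added for 16 h at 37C, and FRET substrate fluorescence is measured after 2 h at room temperature.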

Assay [19] in a line: qHTS assay for small molecule agonists of the antioxidant response element (ARE) signaling pathway (AID 743202; active means well fitted activation curve with a large enough effect in the signal ratio in the repeat runs, not every such curve was filed as active; the % refers to the signal ratio). The essentials: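 Beta-lactamase reporter activity, read as fluorescence intensity, reflects ARE/Nrf2 pathway induction in HepG2 cells after 16 h compound exposure at 37 C; substrate loading was 2 h at room temperature.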
Assay [20] deals with Peroxisome proliferator-activated receptor gamma (Homo sapiens) (UniProt P37231). In words: qHTS assay to identify small molecule antagonists of the peroxisome proliferator-activated receptor gamma (PPARg) signaling pathway (AID 743191; calls by dose curve; further: nearly all actives have a fitted effect of over 30% in size; further: potency means the concentration at half of the fitted maximal effect). The procedure, abridged:
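Beta-lactamase reporter under UAS control in HEK293H PPARg-bla cells; compound treatment 17 h at 37C. Read-out: fluorescence intensity after 1 h room-temperature incubation with LiveBLAzer B/G FRET substrate.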

Sequence of Aryl hydrocarbon receptor (Homo sapiens) (P35869 whole entry, looked up): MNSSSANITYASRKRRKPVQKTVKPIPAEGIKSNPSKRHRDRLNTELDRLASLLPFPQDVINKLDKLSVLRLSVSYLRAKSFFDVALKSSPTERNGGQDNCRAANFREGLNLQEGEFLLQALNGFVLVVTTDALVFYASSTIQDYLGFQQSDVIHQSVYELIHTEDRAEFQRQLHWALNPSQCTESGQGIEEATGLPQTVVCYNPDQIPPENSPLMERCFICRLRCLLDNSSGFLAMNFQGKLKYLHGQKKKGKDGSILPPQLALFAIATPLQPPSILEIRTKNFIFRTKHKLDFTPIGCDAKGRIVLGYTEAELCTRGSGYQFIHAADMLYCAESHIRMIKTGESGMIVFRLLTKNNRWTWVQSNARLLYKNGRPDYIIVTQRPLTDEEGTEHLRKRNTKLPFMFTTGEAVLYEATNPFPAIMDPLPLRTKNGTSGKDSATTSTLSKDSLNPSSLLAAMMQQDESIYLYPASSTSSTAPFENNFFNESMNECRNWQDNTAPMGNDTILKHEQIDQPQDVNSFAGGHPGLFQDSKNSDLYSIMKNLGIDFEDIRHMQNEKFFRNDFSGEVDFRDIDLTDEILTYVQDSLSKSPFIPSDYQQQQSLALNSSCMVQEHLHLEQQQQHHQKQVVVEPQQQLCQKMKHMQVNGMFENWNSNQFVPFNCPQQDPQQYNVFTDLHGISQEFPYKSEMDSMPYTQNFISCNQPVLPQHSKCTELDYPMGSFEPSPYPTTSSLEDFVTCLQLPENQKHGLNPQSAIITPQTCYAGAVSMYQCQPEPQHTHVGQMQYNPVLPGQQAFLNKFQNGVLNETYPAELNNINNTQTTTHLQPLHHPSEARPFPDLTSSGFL

As for `CC1(C)O[C@@H]2C[C@H]3[C@@H]4C[C@H](F)C5=CC(=O)C=C[C@]5(C)[C@H]4[C@@H](O)C[C@]3(C)[C@]2(C(=O)CO)O1`, the Potency entry in [1], in assay [2], in assay [3], in assay [4], in [5] and in assay [6] was “inactive” throughout. For the same molecule, the Potency result in assay [7], in [8], in assay [9], in assay [10], in assay [11] and in assay [12] was “inactive” in each case. The Potency entry in assay [13], in assay [14], in [15] and in assay [16] was “inactive” each time.

In the case of `COc1ccccc1Oc1c(NS(=O)(=O)c2ccc(C(C)(C)C)cc2)nc(-c2ncccn2)nc1OCCO`, the Potency result in [1], in assay [2], in assay [3], in [4], in [5] and in [6] was “inactive” each time. The Potency result in assay [8], in assay [9], in assay [10], in assay [11], in assay [13] and in [15] was “inactive” each time. Also, in [17], the Potency result is “inactive”.

For the molecule `CC(C)=CC(=O)C=C(C)C`, the Potency entry in [1], in [2], in assay [3], in [4], in assay [5] and in assay [6] was “inactive” each time. For the same molecule, the Potency result in [7], in assay [8], in assay [9], in assay [10], in [11] and in [12] was “inactive” throughout. Further, the Potency result in assay [13], in assay [14], in assay [15], in assay [18], in assay [17] and in assay [16] was “inactive” each time.

`Cc1cscn1`: the Potency result in assay [1], in assay [2], in assay [3], in assay [4], in assay [19] and in assay [5] was “inactive” each time. The Potency result in assay [6], in assay [8], in [9], in assay [10], in assay [11] and in [13] was “inactive” in each case. The Potency result in assay [15], in [18], in assay [17] and in assay [16] was “inactive” throughout.

Turning to `CCCCC(CC)CN` (stereo not drawn), the Potency entry in assay [1], in [2], in assay [3], in assay [20], in assay [4] and in [5] was “inactive” throughout. Also, the Potency result in [7], in [11], in assay [18], in assay [17] and in assay [16] was “inactive” each time.

With `CCCCCC#CC(=O)OC`, the Potency entry in [1], in assay [2], in assay [3], in assay [20], in [4] and in assay [5] was “inactive” each time. The Potency result in [6], in [8], in assay [10], in assay [11], in [13] and in assay [15] was “inactive” each time. Further, the Potency result in assay [18] and in [16] was “inactive” throughout.

On to `CC[N+](CC)(CCNC(=O)C(=O)NCC[N+](CC)(CC)Cc1ccccc1Cl)Cc1ccccc1Cl`, for which the Potency entry in assay [1], in assay [2], in assay [3], in [20], in assay [19] and in [7] was “inactive” each time. The Potency entry in assay [8], in assay [9], in assay [10], in assay [11], in [13] and in assay [15] was “inactive” throughout. Moreover, in assay [16], the Potency entry was “inactive”.

As to `Nc1ccc(N=Nc2ccccc2)c(N)c1`, the Potency in [1] was 30 µM (active); in assay [2], 26.7 µM (active); in assay [20] it was 42.7 µM (active). Moreover, the Potency entry in [3], in [5], in assay [6], in [9], in assay [12] and in assay [13] was “inactive” each time. Also, the Potency result in [14] and in [15] was “inactive” throughout.

Turning to `COc1ccccc1N1CCN(CC(O)COc2cccc3ccccc23)CC1` (stereo not drawn), the values for the Potency in assay [1], in [8] and in assay [10] were 29.8 µM (active), 26.6 µM (active) and 29.8 µM (active), respectively. Moreover, the Potency result in [2], in assay [3], in assay [4], in [5], in [6] and in [9] was “inactive” each time. Moreover, the Potency result in assay [11], in assay [13], in assay [15], in assay [18], in [17] and in [16] was “inactive” each time.

In the case of `O=c1[nH]ncc2ccccc12`, the Potency result in assay [1], in assay [2], in [3], in assay [20], in assay [4] and in assay [5] was “inactive” in each case. Also, the Potency entry in assay [6], in [8], in assay [9], in [10], in assay [11] and in assay [13] was “inactive” throughout. For the same molecule, the Potency result in [15], in assay [18], in [17] and in assay [16] was “inactive” throughout.
